Measurements as given in PubChem BioAssay AID504692 (The Scripps Research Institute Molecular Screening Center, 2011).
In all, about 340,000 compounds went through this assay and about 2,000 (0.59%) were called active. The sample holds actives, similar compounds and a random draw of the others, so the mix is not that of the screen. Rule as the data show it: active = activation mostly above about 9.5% (no sharp cut-off); inactive = mostly below about 7.6%.

These molecules were tested against 5-hydroxytryptamine receptor 5A (Homo sapiens) (UniProt P47898) (assay: activation of human 5-HT5A receptor – cell-based, luminescence, full-deck HTS, counter-screen for OPRM1-OPRD1 heterodimer agonist project, primary screen (AID 504692;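 also: 0% = cells with vehicle only and 100% = reference agonist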)). Conditions: HTR5A agonist assay, at 9.3 µM, active compounds read high.
Sequence of 5-hydroxytryptamine receptor 5A (Homo sapiens) (P47898 whole entry, looked up): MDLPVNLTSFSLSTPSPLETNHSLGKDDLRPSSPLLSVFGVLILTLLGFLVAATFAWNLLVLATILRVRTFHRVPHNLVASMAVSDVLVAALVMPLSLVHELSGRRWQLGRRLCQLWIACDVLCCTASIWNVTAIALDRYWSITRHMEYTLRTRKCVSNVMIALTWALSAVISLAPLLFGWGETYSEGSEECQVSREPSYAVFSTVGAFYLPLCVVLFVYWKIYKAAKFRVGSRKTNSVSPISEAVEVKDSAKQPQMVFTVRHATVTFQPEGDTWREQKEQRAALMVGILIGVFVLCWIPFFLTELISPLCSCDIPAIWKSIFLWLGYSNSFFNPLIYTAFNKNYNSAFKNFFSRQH

Row | Compound | activation
1 | COc1ccc(C(=O)Nc2cccc(NC(=O)c3ccc(OC)cc3OC)n2)c(OC)c1 | 13.4% (active)
2 | O=C(NC(Cc1c[nH]c2ccccc12)C(=O)O)/C(=C/c1ccco1)NC(=O)c1ccccc1 (stereo unspecified) | 0.55% (inactive)
3 | C#CCOCCOCCOCCNc1nc(N2CCN(C(=O)Cn3cc(CCO)nn3)CC2)nc(N2CCN(C(=O)Cn3cc(CCCN=C(N)N)nn3)CC2)n1 | -2.92% (inactive)
4 | COc1ccccc1N(C)S(=O)(=O)c1ccc(C(=O)NC2CCCCCC2)cc1 | 2.54% (inactive)
5 | Cc1ccc(C)c(N2CCN(S(=O)(=O)c3c(C)[nH]c(C)c3C(=O)N3CCCC3)CC2)c1 | 0.83% (inactive)
6 | COc1ccc(S(=O)(=O)N2CCN(CC(=O)N3c4ccccc4CC3C)CC2)cc1OC (stereo unspecified) | 22.4% (active)
7 | CCOc1ccc(CCNC(=O)CCc2nnc3ccc(N4CCCC4)nn23)cc1OCC | -0.94% (inactive)
8 | O=C(CCNS(=O)(=O)c1ccccc1C(F)(F)F)NCc1ccc2c(c1)OCO2 | -3.01% (inactive)
9 | CCN1CCN(C(=O)C2CCN(S(=O)(=O)c3cc(Cl)ccc3Cl)CC2)CC1 | 1.91% (inactive)
10 | COCCC(=O)N1CCC(Oc2ccc(C(=O)NCc3ccon3)cc2)CC1 | 1.64% (inactive)
11 | OC(CN=c1sc2ccccc2n1CC(O)COc1ccccc1)COc1ccccc1 (stereo unspecified) | 7.91% (inactive)
12 | CCn1c(SCC(=O)Nc2ccc3c(c2)OCCO3)nnc1-c1ccncc1 | 3.29% (inactive)
13 | O=C(COc1ccccc1)N1CCN=C1SCc1cccc(F)c1 | 8.07% (inactive)
14 | COc1cccc2sc(N(CCCN(C)C)C(=O)CCS(=O)(=O)c3ccccc3)nc12 | 8.64% (inactive)
15 | CCOC(=O)c1[nH]c(C)c(C(=O)OCC(=O)N2c3ccccc3CC2C)c1C (stereo unspecified) | -1.22% (inactive)
16 | COc1ccccc1CNC(=O)C1CCN(S(=O)(=O)c2ccc3c(c2)CC(C)N3C(=O)C2CC2)CC1 (stereo unspecified) | -0.1% (inactive)
17 | Cc1ccc(C)c(NC(=O)CCC(=O)N/N=C2/CC(=O)CC(C)(C)C2)c1 | 0.95% (inactive)
18 | Cc1cc(C)c(C)c(S(=O)(=O)Nc2ccc(O)cc2)c1C | 3.2% (inactive)
19 | CC(=O)Nc1ccc(S(=O)(=O)NC(C)C(=O)OCC(=O)NC2CCCC2)cc1 (stereo unspecified) | 3.96% (inactive)
20 | OCCC1CN(Cc2cccn2-c2nccs2)CCN1CCc1ccccc1 (stereo unspecified) | 0.07% (inactive)
21 | O=C(CC1NCCNC1=O)Nc1ccc(Oc2ccccc2)cc1 (stereo unspecified) | 1.17% (inactive)

Row | Compound | activation
22 | CN(c1ccccc1)S(=O)(=O)c1ccc(C(=O)N2CCN(c3ccccc3Cl)CC2)cc1 | 0.22% (inactive)
23 | CCc1cccc(C)c1NS(=O)(=O)c1c(C)nc2sccn2c1=O | 0.59% (inactive)
24 | Cc1ccc(C2=N/C(=C\c3ccc(OS(=O)(=O)c4ccc(C)cc4)cc3)C(=O)O2)cc1 | 0.86% (inactive)
25 | COc1ccc(N)c(C)c1 | 0.27% (inactive)
26 | CC(=O)c1cccc(OCc2cc(C(=O)NC(C)Cc3cccnc3)no2)c1 (stereo unspecified) | 2.99% (inactive)
27 | O=C(c1ccc(Oc2ccc(Cl)cc2)c([N+](=O)[O-])c1)N1CCCC1 | 11% (active)
28 | COc1ccc(N2CCN(C(=O)Cn3cnc4sc(C)c(S(=O)(=O)N5CCOCC5)c4c3=O)CC2)cc1 | -1.42% (inactive)
29 | O=C(NCC(c1cccs1)N1CCOCC1)c1cc(-c2ccccn2)nc2ccccc12 (stereo unspecified) | 1.25% (inactive)
30 | CN(Cc1cccnc1)C(=O)c1cc(COc2ccc3ncccc3c2)on1 | 11.7% (active)
31 | CCNS(=O)(=O)c1ccc(NC(=O)Nc2cccc(C(F)(F)F)c2)cc1 | 12.8% (active)
32 | COC(=O)c1cc(C)sc1NC(=O)CC1Nc2ccccc2NC1=O (stereo unspecified) | 2.14% (inactive)
33 | O=C(Nc1ccc(Cl)cn1)c1ccc2c(c1)OCCO2 | 1.65% (inactive)
34 | CC(=O)Nc1ccc(S(=O)(=O)NC2Cc3ccccc3C2)cc1 | 4.91% (inactive)
35 | COc1ccccc1CNC(=O)COn1nnc2ccc(S(=O)(=O)N3CCOCC3)cc21 | -2.13% (inactive)
36 | Cc1c(C(=O)OCC(=O)N2CCCC2=O)oc2ccccc12 | 17.4% (active)
37 | CCN(CC)S(=O)(=O)c1cccc(NC(=O)c2ccc(S(=O)(=O)N3CCCC3)cc2)c1 | 13.2% (active)
38 | COc1cccc(OCC(=O)Nc2ccccc2C(N)=O)c1 | 18.3% (active)
39 | COc1ccc2c(c1)SC(C)CC2=O (stereo unspecified) | 10.6% (active)
40 | CCCCCOC(=O)c1ccc(N2C(=O)C3C4C=CC(C4)C3C2=O)cc1 (stereo unspecified) | -1.59% (inactive)
41 | O=c1/c(=C/c2ccc(CNS(=O)(=O)c3ccccc3)o2)sc2n1CCN=2 | -6.78% (inactive)
42 | O=S(=O)(Nc1ccccc1Br)c1cccs1 | 8.11% (inactive)

Row | Compound | activation
43 | CN(CCc1ccccc1)c1ccc([N+](=O)[O-])cn1 | 2.92% (inactive)
44 | Cc1cc(NC(=O)COc2ccc([N+](=O)[O-])cc2)no1 | -2.97% (inactive)
45 | CC1CCN(S(=O)(=O)c2ccc3c(ccn3CC(=O)O)c2)CC1 | 9.91% (active)
46 | COc1cccc(CNCc2ccc3c(c2)OCO3)c1 | 9.7% (inactive)
47 | Cc1cc(C)c2nc(N(CCN(C)C)C(=O)/C=C/c3cccs3)sc2c1 | 11.5% (active)
48 | O=C(NNS(=O)(=O)c1ccc([N+](=O)[O-])cc1)C1CCCCC1 | -4.2% (inactive)
49 | COc1c(O)cc2oc(-c3ccc(O)c(O)c3)cc(=O)c2c1O | -1.01% (inactive)
50 | Cc1ccc(C(=O)N2CC(=O)Nc3ccccc32)o1 | -6.07% (inactive)
51 | CCOC(=O)c1c(NC(=O)CSc2cn(CC)c3ccccc23)sc2c1CCC2 | -4.94% (inactive)
52 | C=CCSc1nnc2c(n1)-c1cccc3cccc-2c13 | -0.69% (inactive)
53 | CCOc1ccc(C(=O)Nc2ccc(S(=O)(=O)Nc3cc(C)on3)cc2)cc1 | 5.44% (inactive)
54 | O=C(Cn1nnc(-c2ccccc2)n1)N/N=C/c1ccc(-c2ccc(Cl)cc2)o1 | 1.41% (inactive)
55 | O=C(c1cccnc1)N(Cc1ccccc1)C(=O)c1cccnc1 | 5.83% (inactive)
56 | Cc1cc(C)cc(C(=O)N(CCc2ccccc2)C2=CC3CCC(C2)N3C)c1 (stereo unspecified) | 7.8% (inactive)
57 | Cc1cccc(N2Cc3ccccc3C2=NC(=O)c2ccc(Cl)nc2)c1 | 2.14% (inactive)
58 | CCc1ccccc1N1C(=O)C2C3CC(=O)C(c4ccccc43)C2C1=O (stereo unspecified) | 10.2% (active)
59 | N#Cc1c(C(F)(F)F)cc(-c2ccc(Cl)cc2)nc1SCC(=O)O | -1.06% (inactive)
60 | COc1ccc(NC(=O)CSc2nnc(-c3ccccc3F)n2C2CC2)cc1S(N)(=O)=O | -5.29% (inactive)
61 | CCC(C)OC(=O)C(C)Oc1ccc(-c2ccccc2)cc1 (stereo unspecified) | 3.02% (inactive)
